Shown are actives, neighbours in structure and some others; about 2.4% of the full set was active somewhere.
Wnt act: activates Wnt/beta-catenin signaling in a reporter cell assay. activator, plate reader. activation, % at 9.35 µM. hit rate 1.2% among 300,000. AID 743398; in the data active means activation above about 30%, passing the limit was not always enough
miR-122 sensor: blocks miR-122 activity in Huh7 sensor cells; AID 602342; Huh7 miR-122 Renilla luciferase sensor, 48 h; neutral wells = 0, positive control = 100; activation (reporter increase), % at 12.5 µM; hit rate 0.3% among 340,000;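 active means mean replicate activation score at least 90 and every replicate individually at or above 90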;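 further: higher luciferase means less miR-122 activity so hits act as miR-122 inhibitors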
GSIS activator: primary screen for activators of insulin secretion dependent on glucose, INS-1E cells, GLuc reporter luminescence | INS-1E GLuc reporter insulin secretion, 2-3 h | activation, % at 16.6 µM | hit rate 0.61% among 370,000 | AID 743287;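 active means lowest replicate activation of at least 40%, so every replicate reaches that level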
NSD2 inh: inhibitors of human histone methyltransferase NSD2 | hit rate 0.54% among 310,000 | NSD2 peptide methylation, AlphaScreen, 120 min | inhibition, % at 12.5 µM | O96028
Target sequence (O96028 whole entry, looked up): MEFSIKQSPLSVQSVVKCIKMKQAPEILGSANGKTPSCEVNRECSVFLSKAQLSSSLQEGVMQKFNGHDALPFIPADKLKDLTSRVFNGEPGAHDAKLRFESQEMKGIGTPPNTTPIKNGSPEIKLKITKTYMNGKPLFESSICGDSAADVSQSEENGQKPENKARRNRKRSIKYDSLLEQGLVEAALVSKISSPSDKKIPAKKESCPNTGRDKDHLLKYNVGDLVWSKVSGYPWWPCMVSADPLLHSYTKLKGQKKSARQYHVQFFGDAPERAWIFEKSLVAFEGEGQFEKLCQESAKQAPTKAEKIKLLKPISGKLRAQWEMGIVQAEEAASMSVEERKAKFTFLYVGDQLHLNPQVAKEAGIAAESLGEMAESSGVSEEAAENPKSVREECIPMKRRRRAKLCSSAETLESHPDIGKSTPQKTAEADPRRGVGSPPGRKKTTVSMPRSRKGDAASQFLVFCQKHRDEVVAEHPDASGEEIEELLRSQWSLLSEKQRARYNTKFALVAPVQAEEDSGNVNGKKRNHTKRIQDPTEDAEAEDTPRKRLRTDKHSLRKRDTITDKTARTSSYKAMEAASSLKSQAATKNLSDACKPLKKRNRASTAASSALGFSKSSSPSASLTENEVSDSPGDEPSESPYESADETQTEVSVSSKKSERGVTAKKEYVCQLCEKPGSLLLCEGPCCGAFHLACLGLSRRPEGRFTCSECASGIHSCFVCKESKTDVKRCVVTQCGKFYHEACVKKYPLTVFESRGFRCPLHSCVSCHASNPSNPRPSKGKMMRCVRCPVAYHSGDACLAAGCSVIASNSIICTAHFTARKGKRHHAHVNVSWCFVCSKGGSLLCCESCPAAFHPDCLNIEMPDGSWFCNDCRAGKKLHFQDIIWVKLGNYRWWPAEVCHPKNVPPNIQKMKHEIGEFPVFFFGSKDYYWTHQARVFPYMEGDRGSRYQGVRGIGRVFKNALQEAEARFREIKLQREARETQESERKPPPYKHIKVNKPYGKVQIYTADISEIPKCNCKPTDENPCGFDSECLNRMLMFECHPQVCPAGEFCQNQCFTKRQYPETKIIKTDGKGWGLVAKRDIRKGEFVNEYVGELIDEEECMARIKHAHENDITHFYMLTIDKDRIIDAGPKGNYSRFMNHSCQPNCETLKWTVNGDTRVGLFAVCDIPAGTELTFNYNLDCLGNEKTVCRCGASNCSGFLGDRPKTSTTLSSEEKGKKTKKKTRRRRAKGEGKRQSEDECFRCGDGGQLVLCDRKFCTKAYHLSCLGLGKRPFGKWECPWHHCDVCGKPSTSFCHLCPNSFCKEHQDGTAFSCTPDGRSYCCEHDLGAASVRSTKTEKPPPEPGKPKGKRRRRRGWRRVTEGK
DYRK1A inh: blocks rat Dyrk1A kinase activity; Q63470; ADP-Glo luminescence, NFATc1 peptide; inhibition, % at 12.5 µM; hit rate 0.43% among 310,000
MITF TRPM1 HTS: MITF TRPM1 promoter activation in melanoma cells | activation, % at 12.5 µM | hit rate 0.75% among 300,000 | SK-MEL-5 TRPM1-promoter luciferase, 24 h; % of positive control, neutral wells = 0;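 active means mean activation of at least 80% with every replicate also reaching 80%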
Of the large screens only hits and unclear results are named; the others gave an inactive call; ! = not active in a repeat; [ ] = dose if it differs, or a comment. Unless noted, no stated cut-off is given here; in the data, active means inhibition above about 50%; inactive means the rest.

Cc1ccsc1/C=N/NC(=O)c1cccs1	none (no result: Wnt act, miR-122 sensor)
Cc1cc(=O)oc2cc(NC(=O)c3cccc(S(C)(=O)=O)c3)ccc12	MITF TRPM1 HTS 93
O=C(NC(=O)c1ccccc1)Nc1ccccc1	Wnt act 36 (no result: GSIS activator)
CCOC(=O)c1c(-c2ccc(-c3ccccc3)cc2)csc1NC(=O)CNCCN(C)C	GSIS activator 180.1
C(=N\Nc1nc(-c2ccccc2)cs1)/c1cccs1	Wnt act 56 (no result: GSIS activator)
COc1ccc(-c2cc(C(F)(F)F)nc(SCC(=O)NCc3ccco3)n2)cc1OC	none (no result: GSIS activator)
O=C(O)c1ccccc1/C=N/NC(=S)NC1CCCCC1	GSIS activator 75
COc1cccc(S(=O)(=O)N2CC3(CN[C@H](CO)c4[nH]c5cc(OC)ccc5c43)C2)c1	none (no result: Wnt act, miR-122 sensor, NSD2 inh, DYRK1A inh, MITF TRPM1 HTS)
COc1ccc(OC)c(S(=O)(=O)Nc2ccc3oc4c(c3c2)C(=O)CCC4)c1	miR-122 sensor 165 (no result: Wnt act, GSIS activator, MITF TRPM1 HTS)
OC(c1ccc(Cl)c(Cl)c1)c1ncc(-c2ccccc2F)[nH]1 (centres undefined)	miR-122 sensor 103.7 (no result: DYRK1A inh, MITF TRPM1 HTS)
Cc1ccc(S(=O)(=O)N2CCOCC2)cc1C(=O)OCC(=O)c1c(N)n(C)c(=O)n(C)c1=O	none (no result: miR-122 sensor, GSIS activator, DYRK1A inh)
CCOc1ccc(NC(=O)CSc2nnc(CCNC(=O)c3ccc(OC)cc3)n2CC)cc1	none (no result: Wnt act)
CC(=O)Nc1ccc2c(c1)C(=O)N(C)[C@H]1CC[C@@H](CC(=O)Nc3cn(C)nc3C)O[C@@H]1CO2	none (no result: Wnt act, NSD2 inh, DYRK1A inh, MITF TRPM1 HTS)
COc1ccc(C(C)=O)cc1COC(=O)CCC(=O)c1cccs1	GSIS activator 44 (no result: DYRK1A inh)
O=C(N/N=C/c1cccc(Cl)c1Cl)Nc1ccccc1	none
COc1ccc(OC)c(NC(=O)CSc2nnc(C3CCCCC3)n2-c2ccccc2)c1	Wnt act 57 (no result: GSIS activator)
COc1ccc(-c2csc(N(C)C(=O)c3cccs3)n2)cc1	Wnt act 38.1, MITF TRPM1 HTS 96.6 (no result: NSD2 inh)
Cc1noc(C)c1S(=O)(=O)Nc1ccc2c(c1)C(=O)N([C@@H](C)CO)C[C@H](C)[C@H](CN(C)C(=O)Nc1ccccc1)OCCCC[C@H](C)O2	none (no result: Wnt act, NSD2 inh, DYRK1A inh, MITF TRPM1 HTS)
O=C(CN1CCOCCOCCOCC1)Nc1ccccc1	none (no result: GSIS activator)
COCC(=O)N1[C@H](CO)[C@@H](c2ccc(-c3ccccc3OC)cc2)C12CN(C(C)=O)C2	none (no result: Wnt act, miR-122 sensor, NSD2 inh, DYRK1A inh, MITF TRPM1 HTS)
C[C@H]1CCCCO[C@H](CN(C)C(=O)Nc2ccc3c(c2)OCO3)[C@@H](C)CN([C@@H](C)CO)C(=O)c2cc(NC(=O)CCC(F)(F)F)ccc2O1	none (no result: Wnt act, NSD2 inh, DYRK1A inh, MITF TRPM1 HTS)
Cc1cc(S(=O)(=O)c2ccc([N+](=O)[O-])cn2)ccc1Br	none (no result: miR-122 sensor, NSD2 inh)
O=C(/C=C/c1ccco1)Nc1nc(-c2ccccc2)cs1	Wnt act 37
C[C@@H]1CN([C@@H](C)CO)C(=O)Cc2cc(NC(=O)C3CC3)ccc2O[C@@H]1CN(C)C(=O)Nc1cccc2ccccc12	none (no result: Wnt act, NSD2 inh, DYRK1A inh, MITF TRPM1 HTS)
O=C(NNS(=O)(=O)c1cccc(Cl)c1Cl)c1cccc(S(=O)(=O)N2CCOCC2)c1	none
CC(C)c1ccc(NC(=O)C2CC(=O)N(C(C)C)C2)cc1 (centres undefined)	none (no result: GSIS activator)
Oc1ccc2c(c1)OCC1(O)Cc3cc(O)c(O)cc3C21 (centres undefined)	none (no result: NSD2 inh)
COc1ccc(CNC(=O)C(c2ccc(C)o2)N(Cc2cccs2)C(=O)Cc2cccs2)cc1 (centres undefined)	miR-122 sensor 158 (no result: GSIS activator)
Cc1ccc2nc3c(cc2c1)c(NC(=O)c1ccco1)nn3CC(C)C	none (no result: miR-122 sensor, GSIS activator)
CCN(CC)c1ccc(/C=N/NC(=O)Nc2ccccc2)cc1	Wnt act 43 (no result: miR-122 sensor)
CCN(CCNC(=O)C1CCCN(c2ncnc3c2nc2n3CCCCC2)C1)Cc1ccccc1 (centres undefined)	none
CCOC(=O)C(CCCCP(=O)(c1ccccc1)c1ccccc1)(NC(C)=O)C(=O)OCC	none
CC(=O)Nc1ccc(C=NNC(=O)CCCC(=O)NN=Cc2ccc(NC(C)=O)cc2)cc1	GSIS activator 41 (no result: miR-122 sensor)
COc1cc2c(cc1NC(=O)c1cccc(S(=O)(=O)N(C)C)c1)oc1ccccc12	Wnt act 41
CCC(=O)N1C[C@@H](C)[C@H](OC)CN(C)C(=O)c2ccc(NC(=O)c3ccccc3)cc2OC[C@@H]1C	none (no result: Wnt act, miR-122 sensor, NSD2 inh, DYRK1A inh, MITF TRPM1 HTS)
O=C(N/N=C/c1ccccc1[N+](=O)[O-])c1cccs1	Wnt act 45 (no result: DYRK1A inh, MITF TRPM1 HTS)

Bioassay records (PubChem)
